# Most compounds without a hit are left out; they make up all but 1.3% or so of the library.
# PREPL inh: human PREPL enzyme inhibition; Q4J6C6; recombinant PREPL, fluorescence polarization activity-based probe; inhibition, % at 5.96 µM; hit rate 0.68% among 320,000; AID 2751;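 further: 0% = enzyme with DMSO and 100% = wells lacking enzyme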
# RAD54 branch: blocks human RAD54 Holliday junction branch migration. hit rate 0.14% among 360,000. FAM/BHQ fluorescence. Q92698. AID 602329. inhibition, % at 10.4 µM;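 active means mean normalized replicate activity at least 40 and at least half of replicates scoring 40 or more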;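 further: 0% = median of neutral control wells and 100% = median of positive control wells; inhibitors cause a drop in the FAM fluorescence signal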
# Target sequence (Q92698 whole entry, looked up): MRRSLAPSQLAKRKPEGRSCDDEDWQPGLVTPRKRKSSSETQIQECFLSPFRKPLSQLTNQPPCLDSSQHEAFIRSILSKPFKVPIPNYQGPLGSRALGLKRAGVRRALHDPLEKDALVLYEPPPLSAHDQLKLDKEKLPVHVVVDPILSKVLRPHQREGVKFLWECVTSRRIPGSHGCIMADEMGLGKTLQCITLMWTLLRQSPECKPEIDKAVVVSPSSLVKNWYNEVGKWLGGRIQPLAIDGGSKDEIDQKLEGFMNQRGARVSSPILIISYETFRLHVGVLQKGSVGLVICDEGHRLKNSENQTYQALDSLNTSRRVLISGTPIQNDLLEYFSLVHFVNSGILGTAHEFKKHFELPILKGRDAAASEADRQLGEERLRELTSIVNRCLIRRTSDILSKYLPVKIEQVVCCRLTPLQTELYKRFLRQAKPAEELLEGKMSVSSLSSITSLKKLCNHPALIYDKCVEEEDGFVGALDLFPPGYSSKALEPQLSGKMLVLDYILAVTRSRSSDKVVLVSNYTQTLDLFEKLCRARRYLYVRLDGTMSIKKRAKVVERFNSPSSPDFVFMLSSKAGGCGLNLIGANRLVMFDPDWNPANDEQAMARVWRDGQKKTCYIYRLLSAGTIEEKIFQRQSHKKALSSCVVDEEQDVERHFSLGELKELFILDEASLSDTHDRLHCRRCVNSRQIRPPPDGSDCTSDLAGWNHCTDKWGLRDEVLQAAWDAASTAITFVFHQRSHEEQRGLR
# RAD52 inh: blocks human RAD52 DNA annealing; inhibition, % at 18.7 µM; hit rate 0.46% among 360,000; recombinant RAD52 DNA annealing, FRET fluorescence; P43351; AID 651710;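 active means every replicate showing at least 50% inhibition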
# MIN6 prolif-1: inducers of beta-cell replication in MIN6 cells; MIN6 cells proliferation, ATPlite luminescence, 48 h; cells starved in 0.2% serum; 100% = growth in 10% serum; proliferation, % at 10 µM; hit rate 0.29% among 330,000; AID 2380;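 active means compounds whose signal lies at least 3.5 SD above the mean of all wells on their plate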;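 further: 0% = DMSO-treated cells in low-serum medium and 100% = 10% serum control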
# UBC13 inh: blocks human UBC13 polyubiquitin chain formation | TR-FRET | AID 485273 | hit rate 0.47% among 330,000 | P61088 | inhibition, % at 20 µM; in the data active means inhibition above about 45%, passing the limit was not always enough
# DNA FID counter: displaces DNA intercalator in HCV helicase counter-screen. DNA fluorescent intercalator displacement, fluorescence. inhibition, % at 7.9 µM. hit rate 0.17% among 290,000. AID 1845; in the data active means inhibition above about 37%;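 further: 0% = vehicle and 100% = reference compound; higher means more ethidium bromide displaced from hairpin DNA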
# MIN6 prolif-2: confirmation of inducers of beta-cell replication in MIN6 cells | shares compounds with MIN6 prolif-1 | MIN6 beta-cell proliferation, ATPlite luminescence, 48 h; cells kept in 0.2% serum; scaled between 0.2% and 10% serum | proliferation increase, % at 50 µM | 920 tested, under 10 active;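 active means proliferation increase above 40% at any of the four tested concentrations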
# PREPL inh cf: confirmation of human PREPL enzyme inhibitors; recombinant PREPL, fluorescence polarization activity probe; shares compounds with PREPL inh; hit rate 67% among 2,000; inhibition, % at 5.96 µM;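 further: 0% = protein with DMSO and 100% = wells lacking protein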
# * hit, by the source's call; i = inactive; . = not tested or not shown. Unless noted, no stated cut-off is given here; in the data, active means inhibition above about 43%; inactive means the rest.
SMILES,PREPL inh,RAD54 branch,RAD52 inh,MIN6 prolif-1,UBC13 inh,DNA FID counter,MIN6 prolif-2,others
CCC(=O)Nc1ccc2c(c1)C(=O)N(C)C[C@H](OC)[C@H](C)CN(C(=O)CC)[C@H](C)CO2,.,-2,1,.,.,.,.,
CCOc1ccc2nc(SCC(=O)N3CCCCCC3)c(C#N)cc2c1,16,-8,.,5.3*,1,-10,0,
COC(=O)[C@H](CCSC)NC(=O)NCc1ccc(S(N)(=O)=O)cc1,9,3,.,8.2*,11,1,-3,
Cc1csc(=Nc2c(C)n(C)n(-c3ccccc3)c2=O)n1-c1ccccc1,2,.,7,-1,6,-6,.,
CC(=O)Nc1cc(-c2ccc(F)cc2)cn2c(-c3ccc(S(C)(=O)=O)cc3)cnc12,.,1,-59,.,.,.,.,
C[C@@H]1CN([C@@H](C)CO)C(=O)c2cc(NS(=O)(=O)c3ccccc3)ccc2O[C@@H]1CN(C)CC1CC1,.,2,16,.,.,.,.,
Cc1ccc(Nc2nc(N)nc(CSC(=S)N3CCN(c4ccccc4)CC3)n2)cc1,64*,-3,.,-3,-3,-6,.,PREPL inh cf=34
C[C@@H]1CN([C@H](C)CO)S(=O)(=O)c2ccc(C3=CCCC3)cc2O[C@@H]1CN(C)C(=O)c1ccccc1,.,-4,11,.,.,.,.,
Cc1cc(C)nc(NC(=NCCc2c[nH]c3ccccc23)NC(=O)c2ccco2)n1,-7,.,.,12*,21,-5,-5,
O=C(O)c1cccc(NC(=O)c2ccc(CN3C(=O)c4ccccc4C3=O)cc2)c1,4,5,-36,-2,-12,-36,.,
O=C1COc2ccc(-c3csc(=Nc4ccc(OC(F)F)cc4)n3CC3CCCO3)cc2N1 (stereo not given),46*,-7,.,-6,-12,-5,.,PREPL inh cf=49*
CCOC(=O)C1CCN(C(=O)CC(NS(=O)(=O)c2ccc(OC)cc2)C(C)C)CC1 (stereo not given),0,-6,.,6.2*,-3,-23,2,
CCN(CC)CCCN(C(=O)c1cccs1)c1nc(-c2ccc(OC)cc2)cs1,10,19,.,-5,14,27,.,
C=CCNc1nc(-c2ccccc2)c(C(=O)OCC)cc1C#N,5,-8,.,5.3*,0,-20,-6,
O=C(Nc1ccc(C(=O)NCC2CCN(Cc3ccccc3F)CC2)cc1)C1=CSCCO1,1,8,-25,-3,25,7,.,
COCc1cc(=O)[nH]c(Nc2nc(C)c3ccccc3n2)n1,9,.,.,-1,-5,-11,.,
CN(C)C(=O)c1ccc(NC(=O)c2cccc(S(=O)(=O)N3CCN(Cc4ccccc4)CC3)c2)cc1,.,5,-11,.,.,.,.,
COc1ccc(-c2nc3c(c(SCC(=O)N4CCCC4)n2)COC(C)(C)C3)cc1,10,0,-1,11*,17,-62,-5,
O=C(NCc1cccnc1)c1cccn1-c1ncc(C(F)(F)F)cc1Cl,-3,.,-4,8.8*,2,-5,-1,
Fc1cccc(Nc2nc3ccccc3n3nnnc23)c1,-7,7,-122,13*,5,-2,4,
Cc1ccc(NC(=O)N2CCOCC2)c(C)c1,87*,3,.,3,-3,0,.,PREPL inh cf=3
CC1(c2ccc3c(c2)OCO3)NC(=O)N(CC(=O)Nc2ccccc2[N+](=O)[O-])C1=O (stereo not given),.,-7,-9,14*,-2,.,0,
C[C@@H]1CN([C@@H](C)CO)C(=O)c2cc(NC(=O)Nc3cccc4ccccc34)ccc2O[C@@H](C)CCCCO[C@@H]1CN(C)S(=O)(=O)c1ccc(F)cc1,.,-7,-21,.,.,.,.,
CCNC(=O)Nc1ccc2c(c1)C(=O)N(C)[C@H]1CC[C@@H](CC(=O)NCC3CCCCC3)O[C@@H]1CO2,.,-4,17,.,.,.,.,
O=C(c1cccnc1)N1CC(=O)N2[C@@H](CO)[C@@H](c3ccc(C#CCC4CCCC4)cc3)[C@@H]2C1,.,.,4,.,.,.,.,
SMILES,PREPL inh,RAD54 branch,RAD52 inh,MIN6 prolif-1,UBC13 inh,DNA FID counter,MIN6 prolif-2,others
CO[C@H]1CN(C)C(=O)c2cc(NC(C)=O)ccc2OC[C@H](C)N(CCc2ccccc2)C[C@@H]1C,.,-1,-1,.,.,.,.,
C[C@@H]1CN([C@H](C)CO)C(=O)c2cc(-c3cccc(F)c3)cnc2O[C@H]1CN(C)S(=O)(=O)c1cccc(F)c1,.,1,-3,.,.,.,.,
COc1cccc(C2CC(c3ccc(C)cc3)Nc3nc(N)nn32)c1 (stereo not given),49*,-3,-5,5,0,-25,.,PREPL inh cf=51*
CN(C)c1ccc(NC(=O)Cn2cc3c(n2)CCCC3)cc1,69*,12,19,-7,5,1,.,PREPL inh cf=69*
Cc1cc2c(=Cc3ccc(N(C)C)cc3)c3ccccc3n2[n+]1C,.,.,-65,.,.,.,.,
CCCC#Cc1ccc2c(c1)O[C@H](CN(C)C(=O)C1CC1)[C@@H](C)CN([C@@H](C)CO)S2(=O)=O,.,7,10,.,.,.,.,
CC(=O)N1CCN(c2ccc(NCc3ccc(-c4ccc(Br)cc4)o3)cc2)CC1,71*,3,-13,-6,4,.,.,PREPL inh cf=66*
CCS(=O)(=O)c1ccc(Sc2nncn2C)c([N+](=O)[O-])c1,-3,.,-9,7.7*,1,-2,-6,
CCOC(=O)c1c(COc2ccccc2)oc2ccc(O)cc12,4,.,.,-2,21,-4,.,
COc1cc(/C=C2\C(=N)N3N=C(S(C)(=O)=O)SC3=NC2=O)ccc1OCCOc1ccccc1C,21,-6,-33,.,.,-4,.,
O=C(Nc1ccccc1F)N1CC(=O)N2[C@@H](CO)[C@H](c3ccc(C#Cc4ccccc4)cc3)[C@@H]2C1,.,.,-11,.,.,.,.,
Cc1cccc(N2CCN(C(=S)Nc3ccc4nc(N5CCOCC5)cc(C)c4c3)CC2C)c1 (stereo not given),43*,.,.,0,11,1,.,PREPL inh cf=16
C=CCn1c(NS(=O)(=O)c2ccccc2)c(S(=O)(=O)c2ccc(C)cc2)c2nc3ccccc3nc21,47*,-5,-13,.,.,-23,.,PREPL inh cf=13
COc1ccc(-c2ccccc2[C@H]2[C@@H](C#N)N(C(=O)C3CCCC3)[C@@H]2CO)cc1,.,.,13,.,.,.,.,
OC[C@@H]1CN(CCN2CCOCC2)C[C@H](n2cnc3c(NCc4ccc(F)cc4)ncnc32)O1,.,0,-5,.,.,.,.,
COC(=O)CNC(=O)COC(=O)/C=C/c1ccc2ccccc2n1,11,.,-13,10*,-3,-6,-5,
CN1CCN(C(=O)CCCN2C(=O)/C(=C/c3ccccc3)SC2=S)CC1,2,7,1,7.5*,1,16,-6,
CN(C)c1ccc(C(CNC(=O)c2ccccc2Br)c2c[nH]c3ccccc23)cc1 (stereo not given),56*,.,-23,-4,4,-13,.,PREPL inh cf=31
Cc1nn(-c2ccccc2)c(C)c1C(=O)N1CCN(S(=O)(=O)c2ccccc2)CC1,5,2,-2,12*,3,.,-1,
CCCn1c(C)cc(-c2csc(N)n2)c1C,44*,-7,.,-6,-1,-5,.,PREPL inh cf=27
COc1ccccc1NC(=O)N1CCN(c2ccccc2F)CC1,9,-9,.,7.3*,-7,-17,0,

# Assay outcomes from PubChem BioAssay.
